Shown are actives, neighbours in structure and some others; about 8.7% of the full set was active somewhere.
Smad3 inh – inhibitors of human Smad3 transcription factor binding; P84022; TR-FRET Smad3/Dy647-FoxH1 peptide binding, europium anti-His; inhibition, % at 25 µM; actives 0.29% (n = 88,000); AID 630;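 active = compounds that reduce the energy-transfer binding signal between the protein and its labelled peptide by more than half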;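 also: 0% = Smad3 plus labelled peptide maximal FRET and 100% = peptide-only background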
hDAT+cocaine – human DAT dopamine uptake with cocaine, either direction | Q01959 | LLC-PK1 hDAT cells, [14C]-dopamine uptake with cocaine IC80; actives deviate in either direction | B-score at 10 µM | actives 1.3% (n = 110,000) | AID 449768;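 active = Z score or B-score, a plate-position-corrected score, falls beyond the plate's 99.7% confidence bounds, in either direction; inactive = both scores lie inside the 99.7% bounds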;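 also: scored against the spread of the other compound wells on the same plate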
Target sequence (Q01959 whole entry, looked up): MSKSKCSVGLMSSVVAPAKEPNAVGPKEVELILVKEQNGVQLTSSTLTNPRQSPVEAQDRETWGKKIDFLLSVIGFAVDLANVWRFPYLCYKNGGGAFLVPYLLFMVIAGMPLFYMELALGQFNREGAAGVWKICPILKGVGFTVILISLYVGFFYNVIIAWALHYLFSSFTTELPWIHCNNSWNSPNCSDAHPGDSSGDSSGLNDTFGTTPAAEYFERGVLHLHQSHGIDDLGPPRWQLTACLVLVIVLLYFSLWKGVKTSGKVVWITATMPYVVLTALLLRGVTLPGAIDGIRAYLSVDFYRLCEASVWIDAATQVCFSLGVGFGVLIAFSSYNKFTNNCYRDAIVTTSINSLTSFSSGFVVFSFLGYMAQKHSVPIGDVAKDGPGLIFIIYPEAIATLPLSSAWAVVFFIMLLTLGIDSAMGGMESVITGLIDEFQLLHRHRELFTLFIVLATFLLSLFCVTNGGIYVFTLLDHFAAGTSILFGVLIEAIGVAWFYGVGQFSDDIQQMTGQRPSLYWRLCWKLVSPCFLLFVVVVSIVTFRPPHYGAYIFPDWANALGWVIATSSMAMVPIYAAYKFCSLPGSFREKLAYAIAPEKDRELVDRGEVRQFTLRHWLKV
PostGolgi ctrl – yeast control strain growth, post-Golgi counter-screen | inhibition, % at 10 µM | efflux-deficient yeast background strain, growth absorbance A615, 16 h | actives 5% (n = 98,000)
PostGolgi yeast – growth inhibition of a yeast mutant, post-Golgi transport screen; post-Golgi transport phenotypic cell assay; actives 0.9% (n = 98,000); AID 739; inhibition, % at 10 µM;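 also: yeast cells grown in 1536-well plates; yeast grown about 18 h at 30C before absorbance read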
TNAP act mid DEA – activates human TNAP at intermediate phosphate acceptor concentration; 64,000 tested, under 10 active; purified TNAP, CDP-star luminescence, 100 mM DEA, 30 min; stronger effect = higher value; scale: 0 levamisole-inhibited, 1 vehicle-only enzyme; P05186; activation factor at 20 µM;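 active = activation factor of at least 2 at 20 µM, relative to controls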
Cav3 T inh – human Cav3.2 channel inhibition, primary screen; actives 4% (n = 100,000); B-score at 10 µM; Cav3.2-expressing cells, Fluo-4 calcium fluorescence FDSS; stronger effect = lower value; O95180;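 active = single-dose well whose peak fluorescence ratio is a statistical outlier from its plate by either plate-standardised score or position-corrected B-score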
The depositor's hits bear a star; . = no result shown. Rule as the data show it, unless noted: active = inhibition above about 30%; inactive = the rest.

SMILES | Smad3 inh | hDAT+cocaine | PostGolgi ctrl | PostGolgi yeast | TNAP act mid DEA | Cav3 T inh
CC(=O)N1CCCc2cc(S(=O)(=O)N(C)Cc3ccccc3)ccc21 | . | 1.5 | 0 | -4 | 1 | -0.73
CC(=O)c1cccc(OCCN2C(=O)NC(C)(C)C2=O)c1 | -18 | 0.78 | 4 | 9 | 0.9 | 0.92
O=C1C2C3C=CC(C3)C2C(=O)N1c1n[nH]c(CCc2ccccc2)n1 (stereo not given) | -4 | -0.054 | 10 | -2 | 0.6 | 0.8
Cc1cc(C)nc(NC(=NCCc2c[nH]c3ccccc23)NC(=O)c2ccco2)n1 | -5 | 1 | 42* | 11 | 0.9 | 0.11
C=CCSc1nc2c(c(=N)n1CC=C)C1CCCC1S2 (stereo not given) | 19 | 0.3 | 1 | 6 | 0.9 | -0.65
CCOC(=O)c1c(C)n(OCc2ccccc2)c2ccc3c(no[n+]3[O-])c12 | -14 | -0.15 | -2 | 1 | 0.8 | -4
O=C(COC(=O)CNC(=O)c1ccco1)Nc1ccc(Cl)cn1 | 1 | -0.45 | 12 | -4 | . | -0.42
Nc1[nH]c(=O)ncc1F | 5 | -0.14 | . | . | . | 0.86
Cc1noc2ncnc(Oc3ccc4ccccc4c3)c12 | . | . | 31* | -8 | . | .
CCOC(=O)c1c(C)[nH]c(C(=O)C(C)Sc2ccc(Cl)cc2)c1C (stereo not given) | 12 | 0.66 | 29 | 8 | . | -5.8*
Cc1ccc(C2C(C#N)=C(N)Oc3cc4c(cc32)OCO4)cc1 (stereo not given) | -5 | -0.38 | 14 | -5 | 0.8 | -4.4*
CC(C)c1nnc(NC(=O)c2sc3ccccc3c2Cl)s1 | -5 | 1.3 | 34* | 12 | . | -2.2
CCOC(=O)N1CCN(c2c(NCCc3ccc(OCC)c(OCC)c3)c(=O)c2=O)CC1 | -1 | -1.1 | 6 | -1 | 1 | 0.48
N#Cc1cc(N)ccc1Sc1ccccc1 | . | -0.025 | 0 | 23 | . | -0.51
COc1cccc(-c2nc(CS(=O)CC(=O)NCc3ccccc3Cl)c(C)o2)c1 (stereo not given) | -11 | 0.3 | 14 | -7 | 0.9 | -0.73
Cc1nc2ccc(S(=O)(=O)NCC(=O)N3CCCCC3)cc2s1 | 7 | -0.69 | 7 | 11 | 0.8 | 0.96
CC(C)N(C(=O)Cn1c(SCC(=O)NCc2ccc3c(c2)OCO3)nc2ccccc21)C(C)C | 4 | -0.23 | . | . | . | 1.9
COc1cc(-c2nc3cnccn3c2Nc2ccc(C)cc2)ccc1O | -7 | 1.6 | 34* | -8 | . | -0.44
COc1nc(NCc2ccco2)nc(NC2CCCCC2)n1 | -2 | 0.68 | . | . | . | -4*
Cc1oc(-c2ccccc2F)nc1CS(=O)(=O)CC(=O)N1CCc2ccccc21 | -2 | -0.59 | 10 | -6 | 1 | -4.7*
O=C(Nc1ccc2c(c1)oc1ccccc12)c1ccc(Br)o1 | 2 | -0.00032 | -4 | 0 | 0.9 | 1.1
N#C/C(=C/c1ccc(N2CCOCC2)o1)c1ccc(Cl)cc1 | . | . | 1 | 19 | . | .
O=C(NCCC1=CCCCC1)c1ccc(Cl)c(S(=O)(=O)N2CCOCC2)c1 | -3 | 0.23 | 9 | -5 | 1 | -0.0027
Clc1ccc(Cl)c(SCCCN2CCNCC2)c1 | 4 | . | . | . | . | .
O=C(NCc1ccccc1)c1ccc(C(=O)N(C2CCCCC2)C2CCCCC2)cc1 | -3 | 1.7 | 52* | 8 | . | -5.9*
SMILES | Smad3 inh | hDAT+cocaine | PostGolgi ctrl | PostGolgi yeast | TNAP act mid DEA | Cav3 T inh
COc1ccc(S(=O)(=O)Nc2cc(C)c(O)cc2C(C)C)cc1 | 5 | 2.6 | 18 | 0 | 1 | -1.3
S=c1[nH]nc(C2CCCCC2)n1/N=C/C=C/c1ccccc1 | . | . | 31* | 20 | . | .
Cc1cc(Cl)ccc1NC(=S)NCCC(c1ccccc1)c1ccccc1 | . | 1.3 | 14 | 1 | . | -3.6*
O=S(=O)(c1ccc(-c2csc(-c3cccnc3)n2)cc1)N1CCCC1 | 4 | -0.84 | 19 | 13 | 0.9 | -0.13
c1ccc(CN2c3ccccc3-c3nc4ccccc4n3C2c2ccccn2)cc1 (stereo not given) | 22 | -0.039 | 43* | 9 | . | -6.6*
Cc1c(NC(=O)CSc2ncn[nH]2)c(=O)n(-c2ccccc2)n1C | -8 | -0.62 | . | . | . | -0.25
CCN(C(=O)CSc1nc2cc(C(=O)OC)ccc2c(=O)n1Cc1ccco1)c1cccc(C)c1 | 7 | 2.3 | 8 | -1 | 0.9 | -4.3*
O=C(CSC1CC(=O)N(CC(c2ccccc2)c2ccccc2)C1=O)Nc1ccc(Cl)cc1 (stereo not given) | . | -0.39 | 41* | 11 | . | -7.4*
Cc1onc(-c2ccccc2)c1C(=O)Nc1nnc(-c2ccncc2)s1 | -3 | -0.37 | 23 | -1 | 0.9 | -1.5
Cc1cc(=O)[nH]c(-n2nc(C)c(Oc3ccccc3O)c2C)n1 | -1 | -0.039 | 0 | 11 | 1 | 0.74
Cc1ccc(Cl)cc1N1CCN(C(=O)CSc2nnc3n2C(C)(C)Cc2ccccc2-3)CC1 | 7 | 2 | . | . | . | -5.5*
C=CCN(C(=O)CCC(=O)O)C1CC(=O)N(c2ccc(OCCC)cc2)C1=O (stereo not given) | 4 | -0.32 | 34* | -21 | 0.9 | -0.72
Cc1ccc(Cn2ccc(NC(=O)CCSc3nc(-c4ccco4)cc(C(F)(F)F)n3)n2)cc1 | -3 | 0.0076 | 50* | 2 | 1 | -9*
CCOc1c(CNCCNC(=O)c2nonc2N)cccc1OC | -3 | 0.54 | 13 | 0 | 0.9 | 0.18
Cc1ccc(S(=O)(=O)c2c(COC(=O)c3ccccc3Cl)c(-c3ccccc3)nn2C)cc1 | -4 | 1.5 | 12 | -2 | . | -0.92
Cc1nn(-c2ccccc2)c(C)c1C(=O)OC/C(O)=C(\C#N)c1nc2ccccc2[nH]1 | 1 | -7.9* | 6 | 13 | 0.9 | .
CC1CN(C(=O)N2c3ccccc3Sc3ccccc32)C(C)CC1=O (stereo not given) | -1 | -0.22 | 37* | -1 | 1 | -4.6*
O=C(NCCc1ccccc1)C1CCN(S(=O)(=O)c2cccc3nonc23)CC1 | 7 | -0.15 | 0 | -6 | 0.8 | 0.37
C/C(=N\NC(=O)C1CC1c1ccccc1)c1cccs1 (stereo not given) | . | -1.5 | 1 | -4 | . | -0.28
COc1ccc(NS(=O)(=O)c2ccc(NS(C)(=O)=O)cc2)cc1 | 0 | 0.52 | -4 | -6 | 1 | -0.37
CCCCC(c1nnnn1CCOC)N1CCN(C)CC1 (stereo not given) | 5 | 0.063 | . | . | . | 1.2
Cc1ccc(C(=O)CC2(O)C(=O)N(Cc3ccc4c(c3)OCO4)c3ccccc32)cc1 (stereo not given) | 4 | 0.033 | 1 | -3 | 0.8 | -7.5*
COc1ccccc1CO/N=C/NC(=O)c1c(OC)ccnc1Oc1ccc(F)cc1 | . | 0.66 | 51* | -29 | . | -0.66
CCCCOC(=O)Cn1c2ccc(OC)cc2c2nc3ccccc3nc21 | 0 | -0.5 | 12 | 12 | . | .
CCc1sc(C(=O)Nc2cc(Cl)ccc2N2CCCCC2)cc1C | . | -0.14 | 41* | 64* | . | -1.3
COc1ccc(NC(=O)OCC(C)C)cc1OC | -9 | 0.95 | 26 | 10 | . | 0.047
N=c1oc2ccc3ccccc3c2cc1-c1nnc2n1CCCCC2 | 1 | 3.4* | 20 | 1 | 1 | 0.56

Compound activity deposited in PubChem BioAssay by several laboratories.
